Potency and affinity values are given separately. Activity calls are given as the source filed them.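 The calls were made as follows: active = polarization signal falls with dose and the fitted half-maximal concentration is at or below ten times the sample's top valid dose; inconclusive = flat curve at 30 to 70% inhibition, or poor fit; inactive = signal rises, flat within 30%, or potency beyond limit.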
Biological target: Golgi-associated PDZ and coiled-coil motif-containing protein (Homo sapiens) (UniProt Q9HD26)
Assay: potency against CAL PDZ-peptide interaction – biochemical, fluorescence polarization, Cerulean-tagged CAL PDZ, cherry-picks, dose response (AID 504773);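 also: 0% = DMSO neutral wells and -100% = excess unlabeled competitor peptide wells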
Settings: CAL PDZ-peptide binding, 1 h; series mostly up to 50 µM; activity change, negative = inhibition: at the top concentration

Activity change, negative = inhibition, inactive:
N/C(=N\OC(=O)Cc1ccccc1[N+](=O)[O-])c1cccnc1 13.5%
OCC1(CCOc2ccccc2)CCN(CCCn2cccn2)CC1 -20.1%
CCOC(=O)CCNC(=O)N1CCCC(CNS(=O)(=O)Cc2ccccc2)C1 (configuration not stated) -0.597%
COc1ccc(-c2nc3ccccc3o2)cc1OC -10.8%
CCOc1ccc(C2=Nn3c(nnc3-c3ccco3)SC2)cc1 1%
CN(C)S(=O)(=O)c1ccc(Cl)c(NC(=O)CSc2nnnn2-c2ccc(O)cc2)c1 -24.1%
Cn1c(=O)c2c(ncn2CC(=O)Nc2nc(-c3ccccc3Cl)cs2)n(C)c1=O 6.53%
Cc1cccc(C)c1NC(=S)NC(=O)c1ccc(Br)o1 -15.7%
CSc1ccccc1NC(=O)C1CC(c2c(F)cccc2Cl)=NO1 (configuration not stated) -8.91%
O=C(c1cc2cc([N+](=O)[O-])ccc2oc1=O)N1CCN(C2CCCCC2)CC1 24.9%
CSc1ccccc1NC(=O)c1ccccc1 8.04%
O=C(CN(Cc1ccccc1)S(=O)(=O)c1ccc(F)cc1)NCCC1=CCCCC1 28.8%
COc1ccc(/C=N/N2CCN(c3ccccc3OC)CC2)cc1Br -19%
C=CCN1C(=O)/C(=C/c2ccsc2)SC1=S -19.4%
O=C(c1cccs1)N1CCN(C(=O)N2CCOCC2)CC1 -23%
CCCn1nnnc1NCc1cc(Br)ccc1OC 7.73%
Cc1ccc(C(=O)Nc2ccccc2)cc1S(=O)(=O)N1CCN(C)CC1 18.7%
COc1ccc(Cl)cc1C(=O)Nc1ccc2c(c1)OCCO2 6%
COc1cc([N+](=O)[O-])ccc1NC(=O)CN1CCN(C(=O)c2ccco2)CC1 -0.592%
CCOC(=O)C1CCN(C(=O)C2CC(=O)N(c3ccc4c(c3)OCCO4)C2)CC1 (configuration not stated) 12.5%
COC(=O)CN1C(=O)C(O)=C(C(C)=O)C1c1ccc([N+](=O)[O-])cc1 (configuration not stated) 15.1%
Cc1ccc(-c2[nH]c3ccccc3c2SCCN)cc1 -45.7%
CCN(CC(=O)Nc1cc(Cl)cc(Cl)c1)CC(=O)NC1CCS(=O)(=O)C1 (configuration not stated) -16.5%
Cc1cc(SCC(=O)OCC(=O)c2c(N)n(C)c(=O)n(C)c2=O)c(C)cc1Br -4.31%
O=C(c1cc(Br)ccc1Cl)N1CCN(c2ccccn2)CC1 -19.3%
COc1cc(NC(=O)c2cccs2)ccc1NC(=O)c1ccccc1Cl 2.7%
C/C(=C/c1ccccc1)C(=O)N1CCN(c2ccccc2)CC1 10.4%
Cc1cc(NC(=O)CSc2nnc(-c3ccccc3)c(-c3ccccc3)n2)no1 -11.7%
O=C1c2ccccc2C(=O)N1CSc1nnnn1-c1ccccc1 13.4%
Cc1cc(C)c2nc(-c3ccncc3)cc(C(=O)N3CCN(Cc4ccccc4Cl)CC3)c2c1 -33.1%
COc1ccc2ccn(S(=O)(=O)c3ccccc3)c2c1 -31.3%
Cc1ccccc1-n1c(C)c(C#N)c(=O)c(-[n+]2ccccc2)c1[S-] -36.7%
O=C(CCN1C(=O)c2ccccc2C1=O)CN1CCOCC1 -18.3%
CC(=O)N1CCN(c2ccc(NC(=O)c3cccc(Cl)c3Cl)cc2)CC1 11.3%
COc1ccc(/C=C2\N=C(c3ccc(C)cc3)OC2=O)cc1 -21.2%
CCOC(=O)c1nc(NCCc2ccccc2)sc1C 8.59%
COc1cc(OC)cc(C(=O)N[C@H](C(=O)Nc2nc3ccc(S(C)(=O)=O)cc3s2)C(C)C)c1 14.8%

From PubChem BioAssay AID504773 (Broad Institute, 2011)
